Measurements taken from PubChem BioAssay AID2284145 (EPA ToxCast).
Activity calls are given as the source filed them. The calls were made as follows: active = hit-call score of the fitted dose curve at least 0.9, where 1 is the maximum; inactive = score below 0.9.

These molecules were tested against human Adrenoceptor beta1 Antagonism, ADRB1 (gene 153) (UniProt P08588) (assay: ERF_TW_GPCR_hADRB1: Eurofins (ERF) G Protein-Coupled Receptor (GPCR) Radioligand Binding LeadHunter Assay for human Adrenoceptor beta1 Antagonism).
Sequence of human Adrenoceptor beta1 Antagonism, ADRB1 (gene 153) (P08588 whole entry, looked up): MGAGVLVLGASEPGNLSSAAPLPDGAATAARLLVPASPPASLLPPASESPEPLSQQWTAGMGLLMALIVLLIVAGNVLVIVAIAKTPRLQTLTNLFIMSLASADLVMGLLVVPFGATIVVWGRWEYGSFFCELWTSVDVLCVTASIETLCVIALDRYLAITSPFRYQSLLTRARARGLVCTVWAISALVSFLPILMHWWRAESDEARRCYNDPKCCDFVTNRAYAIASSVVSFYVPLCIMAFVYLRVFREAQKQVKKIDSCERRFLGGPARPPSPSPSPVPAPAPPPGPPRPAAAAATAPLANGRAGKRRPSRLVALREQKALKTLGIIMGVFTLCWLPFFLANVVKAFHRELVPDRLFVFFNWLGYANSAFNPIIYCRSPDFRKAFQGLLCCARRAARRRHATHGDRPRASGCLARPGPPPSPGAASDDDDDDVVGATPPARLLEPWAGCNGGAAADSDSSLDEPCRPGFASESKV
Procedure: ERF_TW_GPCR_hADRB1 is a biochemical, single-readout assay that uses extracted gene-proteins in a cell-free assay. Measurements were taken 2 hour after chemical dosing in a 96-well plate. See beta1 Human Adrenoceptor GPCR Binding (Antagonist Radioligand) Assay, Panlabs.ERF_TW_GPCR_hADRB1 is an assay component calculated from the ERF_TW_GPCR_hADRB1 assay. It is designed to measure radioligand binding using a type of binding reporter as detected by scintillation counting with radiometry technology.Data from the assay component ERF_TW_GPCR_hADRB1 was analyzed at the assay endpoint, ERF_TW_GPCR_hADRB1, in the positive analysis fitting direction relative to DMSO as the negative control and baseline of activity. Using a type of binding reporter, loss-of-signal activity can be used to understand changes in radioligand binding as they relate to gene ADRB1. To generalize the intended target to other relatable targets, this assay endpoint is annotated to the gpcr intended target family, where the subfamily is adrenoceptor.
Human recombinant adrenergic beta1 receptors expressed in HEK 293 cells are used in modified Tris-HCl buffer pH 7.4. A 25 ug aliquot is incubated with 0.03 nM [125I]Cyanopindolol for 120 minutes at 25C. […] Receptors are filtered and washed, the filters are then counted to determine [125I]Cyanopindolol specifically bound. […]
With O=C(/C=C/c1ccc(O)cc1)CC(=O)/C=C/c1ccc(O)cc1 the AC50 was 1.13 µM (active).
